The list is not random: actives were taken first. Their share in the collection is about 5.2%.
VDR inhibitor – vitamin D3 receptor (human) inhibition | P11473 | VDR-SRC2-3 peptide fluorescence polarization, 2 h | Potency, µM, for the others: max response, negative = inhibition, hits mostly inhibitors | 0.93% of 400,000 active | AID 504847
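Fluorescence polarization assay measuring small-molecule disruption of VDR binding to the coregulator peptide SRC2-3. Compounds were pin-transferred (23 nl) into the reagent mix and incubated 2 h at room temperature before reading.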
mIDH1 inhibitor – blocks human mutant IDH1 R132H enzyme. O75874. IDH1-R132H enzyme, NADPH consumption, diaphorase/resazurin fluorescence. Potency, µM (top dose mostly 76.6 µM), without a hit: top-dose activity change, negative = inhibition, hits mostly inhibitors. 0.093% of 390,000 active. AID 602179; further: nearly all actives have a fitted effect of over 65% in size
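IDH1-R132H (0.5 ug/mL dispensed) in pH 7.5 Tris buffer was preincubated 30 min with compound, then given a substrate mix of 0.016 mM NADPH and 2 mM alpha-KG for 80 min at room temperature; remaining NADPH was read by diaphorase/resazurin fluorescence.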
Sfp PPTase inh – blocks B. subtilis Sfp PPTase activity | Q9F4F7 | Biochemical Sfp PPTase activity, qHTS | Potency, µM, without a hit: largest response in the series, negative = inhibition, actives largely listed as inhibitors | 3.5% of 310,000 active;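 further: the enzyme is Sfp with the accession as filed and its product quenches rhodamine fluorescence; 0% = enzyme reaction without inhibitor and -100% = no enzyme wells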
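Reaction rates are the 30-min fluorescence difference (ex 525, em 598 nm) in wells containing 15 nM Sfp, 5 uM rhodamine-CoA and 12.5 uM BHQ-2-YbbR at pH 7.6 with 10 mM MgCl2.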
rTrxR1 inhibitor – rat TrxR1 inhibition. AID 588453. 1% of 390,000 active. recombinant rTrxR1, NADPH fluorescence consumption, selenite substrate. Potency, µM (series often up to 114 µM), inactives show at the highest dose activity change, negative = inhibition, hits mostly inhibitors. O89049; further: nearly all actives have a fitted effect of over 65% in size
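Rat TrxR1 (90 nM in the dispensed reagent) was pre-reduced with 400 uM NADPH for 5 min at room temperature, then incubated with compound for 15 min. After 400 uM selenite was added, NADPH fluorescence (Ex 340/Em 450 nm) was followed for 8 min.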
TrxR1 substrate – rat thioredoxin reductase 1 substrate activity | purified TrxR1 substrate turnover, NADPH consumption readout | AID 588456 | Potency, µM (top dose mostly 114 µM), for inactives: at the highest dose activity change, negative = substrate turnover | 0.01% of 390,000 active; further: nearly all actives have a fitted effect of over 50% in size
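Rat TrxR1, dispensed at 90 nM, was prereduced with 400 uM NADPH (final) for 5 min at ~22 deg C, then incubated with compound 15 min before 400 uM selenite. A first-read NADPH fluorescence drop versus no-compound background flagged substrates.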
PLK1 PBD inh – PLK1 (human) polo-box domain binding inhibition; Potency, µM, without a hit: max response, negative = inhibition, actives largely listed as inhibitors; 2.8% of 360,000 active; P53350; Plk1 PBD binding of FITC phosphopeptide, fluorescence polarization; AID 720504; further: series mostly up to about 57 µM; nearly all actives have a fitted effect of over 65% in size
Target sequence (P53350 whole entry, looked up, the tested form may be a part): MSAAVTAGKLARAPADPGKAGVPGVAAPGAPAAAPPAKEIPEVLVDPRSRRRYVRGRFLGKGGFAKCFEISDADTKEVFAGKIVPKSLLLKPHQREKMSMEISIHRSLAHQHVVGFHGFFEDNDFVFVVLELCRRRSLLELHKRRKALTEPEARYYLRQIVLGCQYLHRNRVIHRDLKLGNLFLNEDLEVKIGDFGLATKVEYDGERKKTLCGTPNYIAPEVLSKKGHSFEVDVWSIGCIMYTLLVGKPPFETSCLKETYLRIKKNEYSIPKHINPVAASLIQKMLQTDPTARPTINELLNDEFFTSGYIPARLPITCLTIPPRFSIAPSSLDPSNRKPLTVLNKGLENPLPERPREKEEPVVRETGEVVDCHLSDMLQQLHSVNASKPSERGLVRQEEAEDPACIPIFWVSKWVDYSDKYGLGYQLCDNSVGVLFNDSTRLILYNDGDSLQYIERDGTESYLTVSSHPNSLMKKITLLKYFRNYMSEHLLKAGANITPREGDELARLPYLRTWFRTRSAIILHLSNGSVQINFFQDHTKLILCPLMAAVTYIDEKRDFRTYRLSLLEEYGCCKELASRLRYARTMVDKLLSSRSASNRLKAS
* hit, by the source's call; ? = inconclusive; / = no result shown; ! = a repeat was not active; [ ] = another dose, or the depositor's remark. The call rests on the fitted dose curve; in most records, active means well fitted curve in the direction sought with a large enough effect; inconclusive means small, poorly fitted or top-dose-only effect, or another doubt; inactive means no such curve, though single readings can be large; an effect the other way counts as inactive or inconclusive. Unless noted, on the % scale 0 is the no-effect control and ±100 the full control effect; potency means the concentration at half of the fitted maximal effect.

SMILES	VDR inhibitor	mIDH1 inhibitor	Sfp PPTase inh	rTrxR1 inhibitor	TrxR1 substrate	PLK1 PBD inh
CCCC(=O)Nc1ccc(Cl)c(NC(=O)CC)c1	-28%	5%	-6%	8%	7%	27µM*
COc1ccc(-c2cc(-c3cc(OC)ccc3O)[nH]n2)cc1	?	10%	-10%	8%[57.1 µM]	-4%	6.7µM*
Cc1ccc(C(O)c2ncc(-c3ccccc3Cl)[nH]2)cc1F (configuration not stated)	/	/	/	/	/	-4%
CC(C)(C)C(=O)NC1(C(F)(F)F)C(=O)Nc2c1c(=O)[nH]c(=O)n2-c1ccccc1 (configuration not stated)	-7%	0%	/	22%	5%	/
CCCN1CNc2c(c(=O)[nH]c(=S)n2CCc2c(OC)cccc2OC)C1	-17%	/	/	-3%	-3%	/
CC1(C)Cc2c(C#N)c(OCC(=O)c3ccccc3)nc(-c3ccoc3)c2CO1	?	-3%	-15%	50µM*	-4%	27µM*
CCN(CC)CCNC(=O)c1nn(-c2ccc(OC)c(Cl)c2)c(=O)c2c1c1ccccc1n2C	-16%	-13%	/	35%	5%	/
CCOC(=O)c1ccc(OS(=O)(=O)c2ccccc2)c(OC)c1	?	7%	14%	5%[57.1 µM]	-5%[57.1 µM]	27µM*
c1ccc(-c2onc(-c3ccco3)c2-c2ccc3[nH]ccc3c2)cc1	10%	17%	-11%	28µM*!	12%[57.1 µM]	-20%
COc1cc(/C=C2/S/C(=N/S(=O)(=O)Cc3ccccc3)NC2=O)c([N+](=O)[O-])cc1OC	-13%	1%	19%	24%	8%	24µM*
Cc1ccc(Cn2c(S(=O)(=O)O)nc3ccccc32)cc1	?	11%	3%	-1%	-5%	24µM*
Cc1cccc(C(O)c2ncc(-c3ccccc3)[nH]2)c1C (configuration not stated)	/	/	/	/	/	-6%
O=C(NCc1ccc(F)cc1)C1CCN(S(=O)(=O)N2CCCC2)CC1	?	-7%	13%	17%	0%	12µM*
CO[C@@H]1[C@@H](OC2OC(C)C(OC3CC(C)(O)C(OC(=O)CC(C)C)C(C)O3)C(N(C)C)C2O)[C@@H](CC=O)C[C@@H](C)C(=O)/C=C\C2O[C@H]2C[C@@H](C)OC(=O)C[C@H]1OC(C)=O (some centres not stated)	-14%	/	6%	-25%	-10%	/
C1=C(c2ccccc2)Nc2nnnn2C1	-1%	7%	9%	79µM*	110%	-4%
O=C(c1ccc2c3n(nc2c1)-c1ccc(Cl)cc1CO3)N1CCCCC1	-15%	-7%	56µM*	-1%	0%	-1%
CN(C)S(=O)(=O)N(CC(=O)NCc1ccccc1)c1ccccc1	6%	0%	8%	10%	5%	-10%
O=C(c1cc(-c2ccc(F)cc2)nc2ccccc12)N1CCC1	-3%	1%	/	7%	7%	2%
CC(C)c1ccc(N2C(=O)/C(=C/N(C)C)SC2=S)cc1	-20%	13µM*	28%	-4%	-10%	-21%
COc1ccc(CNc2nc(-c3ccc(C(=O)N(C)C)cc3)nc3ccccc23)c(OC)c1	-11%	/	?	/	/	/
Cc1cccc(CSCc2ccc(C(=O)O)o2)c1	-6%	-1%	-4%	0%	5%	24µM*
COc1ccccc1NC(=O)C(C)OC(=O)c1cccc(-n2cnnn2)c1 (configuration not stated)	7%	-3%	/	14%[57.1 µM]	7%[57.1 µM]	-2%
COc1cc(/C=C2\CCC/C(=C\c3ccc(O)c(OC)c3)C2=O)ccc1O	25µM*!	-19%	-7%	?	-1%	-10%
N#Cc1cccc(NC(=O)Cn2cnc(S(=O)(=O)N3CCCC3)c2)c1	-3%	-3%	15%	18%	1%	-9%
C#CCN(C[C@H]1[C@H](OC(=O)Nc2c(C)noc2C)[C@H](OC(=O)Nc2c(C)noc2C)C[C@H]2C(=O)N(c3ccccc3)C(=O)[C@@H]12)S(=O)(=O)c1ccc(C)cc1	/	13%	/	/	/	-5%
CC(C)Oc1ccc(-c2cc(C(=O)NCCN3CCOCC3)c3ccccc3n2)cc1	6%	2%	79µM*	3%[57.1 µM]	22%[57.1 µM]	?
COC(=O)C1=C(C)N(CCc2ccc(OC)c(OC)c2)C(=O)/C1=C\N(C)C	?	-1%	-23%	10µM*	4%	?
Cc1ccc(O)c(N=Cc2sc3ccccc3c2Cl)c1	-6%	14%	?	-19%	10%[57.1 µM]	-3%

Screening results from PubChem.
